Measurements from PubChem BioAssay.
Values without a mark were called inactive. For some of these results: Potency and affinity values are given separately. Activity calls are given as the source filed them.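 How the source made its calls, unless noted: active means thallium flux through the channel raised or lowered by more than 3 SD from vehicle-only wells, actives on both sides; inactive means the rest.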

Assays:
F380Y = experiment: BK channel mutant inhibitors and activators – cell-based, U2OS BacMam, thallium flux, beta subunits, selectivity assay, profiling panel (AID 1259406); conditions: U2OS BacMam BK variants, at 30 µM;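 further: initial slope of Thallos dye fluorescence rise after thallium is added; log ratio against the mean of 0.3% DMSO vehicle wells on the same plate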
F380Y/beta1 = experiment: as above; conditions: U2OS BacMam BK variants, at 30 µM
F380Y/beta2Delta = experiment: as above; conditions: U2OS BacMam BK variants, at 30 µM
F380Y/beta4 = experiment: as above; conditions: U2OS BacMam BK variants, at 30 µM
[1] = molecular target: Calcium-activated potassium channel subunit alpha-1 (Homo sapiens) + Leucine-rich repeat-containing protein 26 (Homo sapiens) (UniProt Q12791+Q2I0M4); experiment: as above; conditions: U2OS BacMam BK variants, F380Y/Slo1WT/gamma1, at 30 µM
Sequence of Calcium-activated potassium channel subunit alpha-1 (Homo sapiens) + Leucine-rich repeat-containing protein 26 (Homo sapiens) (Q2I0M4 whole entry, looked up, one chain of several): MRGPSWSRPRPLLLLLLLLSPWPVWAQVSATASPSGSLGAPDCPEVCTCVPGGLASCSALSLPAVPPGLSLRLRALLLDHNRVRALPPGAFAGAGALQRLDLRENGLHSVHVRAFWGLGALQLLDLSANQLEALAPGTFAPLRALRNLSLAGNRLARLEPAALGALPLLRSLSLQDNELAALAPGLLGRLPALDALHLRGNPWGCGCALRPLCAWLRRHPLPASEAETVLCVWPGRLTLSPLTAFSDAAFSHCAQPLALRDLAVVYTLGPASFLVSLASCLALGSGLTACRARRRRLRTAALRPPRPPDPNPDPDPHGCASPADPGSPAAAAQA

R275C = experiment: as above; conditions: U2OS BacMam BK variants, at 30 µM
R275C/beta1 = experiment: as above; conditions: U2OS BacMam BK variants, at 30 µM
R275C/beta2Delta = experiment: as above; conditions: U2OS BacMam BK variants, at 30 µM
R275C/beta4 = experiment: as above; conditions: U2OS BacMam BK variants, at 30 µM
R275C/Slo1WT/beta2 = experiment: as above; conditions: U2OS BacMam BK variants, at 30 µM
[2] = antimalarial activity against Dd2 strain (AID 2302;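 active means growth inhibition above 50% at the single 2 µM test dose, taken to imply half-maximal potency below 2 µM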;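 further: 0% = DMSO untreated growth and 100% = chloroquine plus artemisinin killed control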); conditions: P. falciparum Dd2 in RBCs, LDH growth readout, 72 h; at 2 µM; active compounds read high
[3] = human hepatoma cell viability loss – ATP luminescence, cytotoxicity control for P. falciparum antimalarial project, primary screen (AID 2303;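 active means inhibition above 50%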;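 further: 0% = DMSO wells and 100% = digitonin-killed cells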); conditions: HepG2 viability, 24-48 h, at 10 µM, active compounds read high
[4] = molecular target: L-lactate dehydrogenase (Plasmodium falciparum (isolate CDC / Honduras)) (UniProt Q27743); experiment: PfLDH activity inhibition – cell lysate, 3D7 strain, counter-screen for P. falciparum growth inhibition project (AID 2304; call rule not given here;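 further: 0% = vehicle and 100% = reference inhibitor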); conditions: P. falciparum 3D7 crude extract, LDH APAD/NBT absorbance; at 2 µM; active compounds read high
Sequence of L-lactate dehydrogenase (Plasmodium falciparum (isolate CDC / Honduras)) (Q27743 whole entry, looked up): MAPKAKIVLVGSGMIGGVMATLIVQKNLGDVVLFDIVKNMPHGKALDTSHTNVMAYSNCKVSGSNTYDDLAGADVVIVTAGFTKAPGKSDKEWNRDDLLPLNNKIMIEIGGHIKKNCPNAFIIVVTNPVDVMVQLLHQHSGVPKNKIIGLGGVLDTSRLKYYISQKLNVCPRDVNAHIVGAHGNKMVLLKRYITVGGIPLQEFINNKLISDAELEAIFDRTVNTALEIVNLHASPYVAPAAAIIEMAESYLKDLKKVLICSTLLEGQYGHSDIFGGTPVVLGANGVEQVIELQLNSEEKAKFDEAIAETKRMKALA

[5] = inhibition of 3D7 malaria parasite growth – strain 3D7 (AID 2306; call rule not given here;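 further: 0% = DMSO wells and 100% = chloroquine plus artemisinin control wells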); conditions: P. falciparum 3D7 erythrocytic growth, LDH absorbance, 72 h; at 2 µM; active compounds read high
[6] = molecular target: Protein kinase 7 (PK7), Plasmodium falciparum 3D7 (PF3D7_0213400) (UniProt Q7YTF7); experiment: inhibition of Plasmodium PK7 catalytic activity – biochemical, TCAMS antimalarial set, Kinase-Glo luminescence (AID 1159587; call rule not given here); conditions: recombinant PfPK7, Kinase-Glo ATP depletion luminescence
Sequence of Protein kinase 7 (PK7), Plasmodium falciparum 3D7 (PF3D7_0213400) (Q7YTF7 1-343): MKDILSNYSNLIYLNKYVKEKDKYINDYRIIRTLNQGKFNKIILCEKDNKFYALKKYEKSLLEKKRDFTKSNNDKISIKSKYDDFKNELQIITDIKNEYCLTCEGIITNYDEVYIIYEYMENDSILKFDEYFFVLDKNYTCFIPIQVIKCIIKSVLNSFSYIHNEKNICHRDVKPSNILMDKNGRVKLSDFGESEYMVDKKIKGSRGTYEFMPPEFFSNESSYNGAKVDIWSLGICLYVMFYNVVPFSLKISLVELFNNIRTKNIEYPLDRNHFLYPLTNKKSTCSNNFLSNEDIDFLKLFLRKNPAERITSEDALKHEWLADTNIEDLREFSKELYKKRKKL

[7] = molecular target: Calcium-dependent protein kinase 4 (Plasmodium falciparum (isolate 3D7)) (UniProt Q8IBS5); experiment: PfCDPK4 kinase inhibitors, biochemical, TCAMS library (AID 1159588; cut-off not given, nearly all actives have IC50 up to about 0.91 µM); conditions: recombinant PfCDPK4, Kinase-Glo ATP depletion luminescence
Sequence of Calcium-dependent protein kinase 4 (Plasmodium falciparum (isolate 3D7)) (Q8IBS5 whole entry, looked up): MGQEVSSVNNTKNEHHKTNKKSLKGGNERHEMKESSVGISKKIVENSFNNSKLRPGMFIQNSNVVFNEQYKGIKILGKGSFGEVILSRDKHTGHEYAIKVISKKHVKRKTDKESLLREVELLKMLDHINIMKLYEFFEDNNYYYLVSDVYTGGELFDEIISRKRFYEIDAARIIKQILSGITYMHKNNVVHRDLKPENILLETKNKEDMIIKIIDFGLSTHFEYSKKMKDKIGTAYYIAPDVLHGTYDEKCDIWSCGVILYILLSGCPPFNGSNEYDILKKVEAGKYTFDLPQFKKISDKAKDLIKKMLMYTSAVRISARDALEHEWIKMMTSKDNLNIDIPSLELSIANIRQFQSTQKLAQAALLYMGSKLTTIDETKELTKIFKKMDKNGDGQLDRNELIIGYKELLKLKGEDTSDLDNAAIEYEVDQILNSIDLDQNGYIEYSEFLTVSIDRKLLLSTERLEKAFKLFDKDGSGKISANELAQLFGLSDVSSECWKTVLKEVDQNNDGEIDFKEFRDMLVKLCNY

Row | SMILES | log fold change Tl+ flux (F380Y) | log fold change Tl+ flux (F380Y/beta1) | log fold change Tl+ flux (F380Y/beta2Delta) | log fold change Tl+ flux (F380Y/beta4) | log fold change Tl+ flux [1] | log fold change Tl+ flux (R275C) | log fold change Tl+ flux (R275C/beta1) | log fold change Tl+ flux (R275C/beta2Delta) | log fold change Tl+ flux (R275C/beta4) | log fold change Tl+ flux (R275C/Slo1WT/beta2) | growth inhibition [2] | inhibition [3] | inhibition [4] [%] | growth inhibition [5] | outcome [6] | outcome [7]
1 | CCOC(=O)C(C)Oc1ccc(NS(=O)(=O)c2cc(OC)ccc2OC)cc1Cl (stereo unspecified) | -0.0459 | -0.0343 | -0.0957 | -0.104 (active) | -0.0848 | -0.0618 | 0.0118 | -0.0738 | -0.0156 | -0.0391 | – | – | – | – | – | –
2 | CC(=O)Nc1cccc(Nc2nccc(-c3c(-c4cccc(NC(=O)c5c(F)cccc5F)c4)nn4ncccc34)n2)c1 | – | – | – | – | – | – | – | – | – | – | 51% (active) | 83% (active) | 5 | 96% (active) | inactive | –
3 | COC(=O)C1=C(C)NC(C)=C(C(=O)OC)C1c1ccccc1 | -0.0145 | 0.00442 | -0.0123 | 0.0301 | 0.0229 | 0.00578 | 0.033 | -0.018 | 0.0507 | 0.0172 | – | – | – | – | – | –
4 | CS(=O)(=O)Cc1ccc(Nc2nccc(-c3c(-c4cccc(C(=O)Nc5c(F)cccc5F)c4)nn4ccccc34)n2)cc1 | – | – | – | – | – | – | – | – | – | – | 92% (active) | 85% (active) | -1 | 96% (active) | inactive | –
5 | Cc1ccc(C2=C(c3ccccc3)C(=O)C(c3ccccc3)=C2c2ccc(Cl)cc2)cc1 | -0.00103 | -0.0199 | 0.00394 | -0.0256 | 0.0117 | 0.0143 | -0.08 | 0.0554 | -0.0334 | -0.0207 | – | – | – | – | – | –
6 | CC(=O)c1sc(SCc2ccc(Cl)cc2)c2c1CC(C)(C)CC2=O | -0.0184 | 0.0319 | 0.0184 | -0.123 (active) | -0.0796 | 0.014 | -0.034 | -0.0422 | 0.00684 | 0.00246 | – | – | – | – | – | –
7 | O=C(Nc1ccc(Cl)cc1)c1cnccc1C(F)(F)F | 0.0622 | 0.0187 | 0.066 | 0.0347 | -0.0423 | 0.0193 | 0.0288 | -0.00135 | 0.0311 | -0.0457 | – | – | – | – | – | –
8 | CS(=O)(=O)Cc1ccc(Nc2nccc(-c3c(-c4cccc(NC(=O)C5CCCCC5)c4)nn4ncccc34)n2)cc1 | – | – | – | – | – | – | – | – | – | – | 99% (active) | 31% | 0 | 98% (active) | inactive | –
9 | Cc1ccc(S(N)(=O)=O)c(I)c1 | 0.00642 | 0.0178 | 0.0148 | -0.000543 | -0.0495 | 0.0442 | 0.0166 | -0.00341 | 0.00339 | -0.0513 | – | – | – | – | – | –
10 | Clc1ccc(-c2nc(-c3cnccn3)no2)cc1 | -0.0251 | 0.0188 | -0.00983 | 0.0205 | -0.00021 | 0.00752 | -0.0226 | 0.0101 | 0.00987 | 0.0471 | – | – | – | – | – | –
11 | CC(=O)N(C(C)=O)c1ccc2c3c(cccc13)CC2 | 0.051 | -0.00187 | -0.0119 | -0.0487 | -0.0226 | 0.0133 | 0.0421 | -0.00855 | 0.0484 | 0.0138 | – | – | – | – | – | –
12 | Cc1c(C(=O)CSc2n[nH]c(=O)n2C(C)c2ccccc2)sc2ccc(Cl)cc12 (stereo unspecified) | 0.0243 | 0.0267 | 0.0136 | -0.00607 | 0.0185 | 0.0226 | 0.0417 | 0.0219 | 0.0303 | -0.0119 | – | – | – | – | – | –
13 | NC(=O)c1ccccc1Nc1nc(Nc2cccc(N3CCN(CCO)CC3)c2)ncc1Cl | – | – | – | – | – | – | – | – | – | – | 98% (active) | 93% (active) | 1 | 95% (active) | inactive | inactive
14 | COc1ccc(Cl)cc1N1C(=O)C=C(c2ccccc2)C1=O | 0.0164 | 0.00407 | -0.00673 | -0.00456 | 0.00342 | -0.0171 | 0.056 | 0.00976 | 0.0143 | -0.0335 | – | – | – | – | – | –
15 | CS(=O)(=O)Cc1ccc(Nc2nccc(-c3c(-c4cccc(NC(=O)c5c(F)cccc5F)c4)nn4ccccc34)n2)cc1 | – | – | – | – | – | – | – | – | – | – | 75% (active) | 78% (active) | 0 | 99% (active) | inactive | –
16 | O=S(=O)(Cc1nc(-c2ccc3c(c2)OCCO3)cs1)c1ccccn1 | -0.0443 | -0.0373 | 0.0231 | -0.00916 | -0.0733 | -0.0303 | -0.0291 | 0.0317 | -0.00702 | -0.0322 | – | – | – | – | – | –
17 | O=C1c2ccccc2NC(c2cc(Cl)cc(Cl)c2O)N1Cc1cccnc1 (stereo unspecified) | 0.0629 | 0.0897 (active) | 0.0333 | 0.104 (active) | 0.0598 | 0.00967 | 0.0327 | 0.0578 | 0.0953 (active) | -0.0554 | – | – | – | – | – | –
18 | CCCCC#Cc1ccc(C(=O)NNC(=O)Nc2ccccc2)o1 | 0.0775 | -0.0382 | 0.0115 | 0.00448 | -0.0213 | 0.0317 | 0.0182 | -0.00673 | -0.0333 | 0.023 | – | – | – | – | – | –
19 | CN1CCN(c2ccc(Nc3ncc(C#N)c(Nc4ccccc4C(N)=O)n3)cc2)CC1 | – | – | – | – | – | – | – | – | – | – | 93% (active) | 43% | -1 | 92% (active) | inactive | –
20 | O=C(Nc1cccc(-c2nn3ccccc3c2-c2ccnc(Nc3ccc(NCCCN4CCOCC4)c(F)c3)n2)c1)c1c(F)cccc1F | – | – | – | – | – | – | – | – | – | – | 97% (active) | 86% (active) | 0 | 100% (active) | inactive | –
21 | CC(c1cccc(Nc2nccc(-c3c(-c4cccc(NC(=O)c5c(F)cccc5F)c4)nn4ncccc34)n2)c1)S(C)(=O)=O (stereo unspecified) | – | – | – | – | – | – | – | – | – | – | 98% (active) | 79% (active) | 4 | 98% (active) | inactive | –
22 | C#CC1(NC(=O)c2ccc(-c3ccc(CC)cc3)cc2)CCCCC1 | 0.0109 | 0.0082 | 0.0141 | 0.0366 | 0.047 | 0.0116 | -0.0162 | -0.00151 | 0.0306 | -0.00603 | – | – | – | – | – | –
23 | Cc1cc(Nc2ncc(C#N)c(Nc3ccccc3C(N)=O)n2)ccc1N1CCN(C)CC1 | – | – | – | – | – | – | – | – | – | – | 94% (active) | 99% (active) | 0 | 94% (active) | inactive | –
24 | O=C(Nc1ccc(F)cc1)N1CCN(Cc2ccccc2)CC1 | 0.0438 | 0.00516 | 0.00491 | 0.032 | 0.0285 | 0.0233 | 0.0689 | -0.00966 | 0.0882 (active) | 0.000608 | – | – | – | – | – | –
25 | O=C1CCC(=O)N1c1ccc(S(=O)(=O)NCCCN2CCN(Cc3ccccc3)CC2)cc1 | 0.0288 | 0.0192 | -0.00712 | -0.0181 | 0.0299 | -0.0386 | 0.0158 | -0.00414 | -0.00195 | -0.018 | – | – | – | – | – | –
26 | Cc1nn(S(=O)(=O)c2ccccc2)c(C)c1Oc1ccc(Cl)cc1 | -0.154 (active) | -0.178 (active) | -0.15 (active) | -0.668 (active) | -0.342 (active) | -0.199 (active) | -0.214 (active) | -0.0399 | -0.114 (active) | -0.0715 | – | – | – | – | – | –
27 | O=C1c2cccc3c(Sc4ccccc4)ccc(c23)C(=O)N1CCc1ccccn1 | 0.00854 | -0.00319 | -0.0137 | 0.0446 | 0.0111 | -0.0274 | -0.0207 | 0.02 | -0.00592 | 0.0318 | – | – | – | – | – | –
28 | CCOC(=O)c1nn(-c2ccc(C(C)(C)C)cc2)c(=O)c(C#N)c1C | -0.364 (active) | -0.189 (active) | -0.281 (active) | -0.097 (active) | -0.15 (active) | -0.52 (active) | -0.383 (active) | -0.219 (active) | -0.26 (active) | -0.0278 | – | – | – | – | – | –
29 | NC(=NOC(=O)Nc1cccc(Cl)c1)c1ccno1 | -0.00531 | 0.0032 | 0.0232 | 0.000547 | 0.0155 | -0.025 | -0.0193 | 0.00772 | 0.0126 | 0.0133 | – | – | – | – | – | –
30 | CCOC(=O)c1sc(SC)nc1N | -0.000489 | -0.00635 | 0.00305 | 0.00634 | -0.00935 | 0.0886 (active) | -0.00543 | -0.0273 | -0.000536 | 0.0235 | – | – | – | – | – | –
